The record followed here is the supplement of paper PMC6135742.

Where a name gives a salt, the structure may show the parent alone. ± gives the standard deviation of the averaged measurements. Whole data set: some 2,600 compounds, median “MBP+ mature oligodendrocyte number relative to DMSO vehicle control” near -0.34, cut for the highest 2% near 13. Only a selection was taken, and the highest values are over-represented in it overall.
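Also: 10 µM single dose with 3-day oligodendrocyte differentiation.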

The assay deals with jimpy (Plp1 jimpy) mouse iPSC-derived oligodendrocyte progenitor cells. Description: MBP+ mature oligodendrocyte number relative to DMSO vehicle control (SDs above negative control mean); higher = more surviving jimpy oligodendrocytes (rescue). The note with it: 10 µM; 3 days.
Turning to `O=C(O)CP(=O)(O)O` [Phosphonoacetic acid], the “MBP+ mature oligodendrocyte number” value was -0.64.

As to `O=C(O)c1cc(=O)c2c(Cl)cc(Cl)cc2[nH]1` [5,7-Dichlorokynurenic acid], the “MBP+ mature oligodendrocyte number” value was -0.544. As to `COC(=O)C1=CO[C@@H](O)[C@@H]2C(CO)=CC[C@H]12` [Genipin], the “MBP+ mature oligodendrocyte number” value was found to be 3.27 ± 0.9. For `C=CC(=O)Nc1cccc(Nc2nc(Nc3ccc(Oc4ccnc(C(=O)NC)c4)cc3)ncc2F)c1` the value was -6.27; for `CN1CCN(C(=O)c2cc3cc(Cl)ccc3[nH]2)CC1`, 1.14.

As to `N[C@@H](CC(=O)N1CCn2c(nnc2C(F)(F)F)C1)Cc1cc(F)c(F)cc1F` [Sitagliptin phosphate monohydrate], the “MBP+ mature oligodendrocyte number” value worked out at 0.184.

For the compound `NCCOc1cc(C(=O)Nc2cc(OCCN)c3ccccc3n2)nc(C(=O)Nc2cc(OCCN)c3ccccc3n2)c1` [Pyridostatin trifluoroacetate salt], the “MBP+ mature oligodendrocyte number” value was -3.78. For `COc1ccccc1CN[C@H]1CCCN[C@H]1c1ccccc1` the value was -0.711; for `CSc1c(C)c(SC)n2ccncc12` [Oltipraz metabolite M2], -2.35; for `CC(C)NC[C@H](O)COc1ccc(CCOCC2CC2)cc1` [Levobetaxolol HCl], 9.7.

For `CN(C)C(=O)Nc1cccc(-c2ccc(N(C)C)cc2)c1` [Atglistatin], the “MBP+ mature oligodendrocyte number” value stood at 6.21. The value for `COc1cc2c[n+](C)c3c4cc5c(cc4ccc3c2cc1OC)OCO5` [Nitidine chloride] was < -4.47; that for `N#CC1(c2ccc(NC(=O)c3cccnc3NCc3ccncc3)cc2)CCCC1` [Apatinib] was 2.86; that for `CN(C/C=C/C#CC(C)(C)C)Cc1cccc2ccccc12` [Terbinafine] was 1.87. Regarding `COc1ccc(CNCc2cccc3ccccc23)cc1`, the “MBP+ mature oligodendrocyte number” value is -1.56. The value for `CN(C/C=C/C#CC(C)(C)C)Cc1cccc2ccccc12` [Terbinafine HCl] was 4.54; that for `CN(Cc1ccc(C(C)(C)C)cc1)Cc1cccc2ccccc12` [Butenafine HCl] was 21.1; that for `CCC(=O)O[C@]1(C(=O)SCF)[C@H](C)C[C@H]2[C@@H]3C[C@H](F)C4=CC(=O)C=C[C@]4(C)[C@@]3(F)[C@@H](O)C[C@@]21C` [Fluticasone propionate] was 8.9. The value for `C[C@@H]1C[C@H]2[C@@H]3C[C@H](F)C4=CC(=O)C=C[C@]4(C)[C@@]3(F)[C@@H](O)C[C@]2(C)[C@@]1(O)C(=O)CO` [Flumethasone] was 8.94; that for `CCC(=O)O[C@]1(C(=O)CCl)[C@@H](C)C[C@H]2[C@@H]3CCC4=CC(=O)C=C[C@]4(C)[C@@]3(F)[C@@H](O)C[C@@]21C` [Clobetasol propionate] was 12.8; that for `C[C@H]1C[C@H]2[C@@H]3CCC4=CC(=O)C=C[C@]4(C)[C@@]3(F)[C@@H](O)C[C@]2(C)[C@@]1(O)C(=O)CO` [Betamethasone] was 6.53 ± 6.4. As to `CCC(=O)OCC(=O)[C@@]1(OC(=O)CC)[C@@H](C)C[C@H]2[C@@H]3CCC4=CC(=O)C=C[C@]4(C)[C@@]3(Cl)[C@@H](O)C[C@@]21C` [Beclomethasone dipropionate], the “MBP+ mature oligodendrocyte number” value is 7.8. For `CCC(=O)O[C@]1(C(=O)CCl)[C@@H](C)C[C@H]2[C@@H]3C[C@H](F)C4=CC(=O)C=C[C@]4(C)[C@@]3(F)[C@@H](O)C[C@@]21C` [Halobetasol Propionate] the value was 21.4.
